Measurements: the supplement of paper PMC9694430

System: LOC_OS01G21960-cb002
Assay: thermal shift delta Tm vs DMSO control; higher = stronger stabilization (binding)
Settings: 12.5 µM; protein concentration 2 µM
Procedure, shortened: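 Rice kinase domain constructs, made in E. coli and purified, were placed in 96-well plates at 2 μM in 19.5 μl of 100 mM potassium phosphate pH 7.5, 150 mM NaCl, 10% glycerol and 5 × SYPRO Orange, with compound in DMSO. A temperature ramp from 25°C to 95°C at 0.05°C/s was used for differential scanning fluorimetry. The melting temperature shift is a triplicate mean compared with DMSO-only protein, derived from Boltzmann fits.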
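Note: purified Escherichia coli-expressed rice kinase domain construct.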

Structure (SMILES) | thermal shift delta Tm [°C]
O=C1NC(=O)C(=Cc2ccc(-c3ccc(F)cc3)o2)S1 (stereo in doubt) | 1.54
CONC(=O)c1ccccc1Nc1cc(Nc2cc(C)nn2C(C)C)ncc1Cl | 0.75
O=C(O)c1ccc2c3c1cccc3c(=O)n1c3ccccc3nc21 | 0.71
OC1CCC(Oc2cccc3cnc(Nc4ccc5nc[nH]c5c4)nc23)CC1 (stereo not given) | 4.16
CN1CCN(Cc2ccc(-c3cnc4[nH]cc(-c5ccc6[nH]ccc6c5)c4c3)cc2)CC1 | 4.44
Cc1cc(N2CCOCC2)cc2[nH]c(-c3c(NC[C@@H](O)c4cccc(Cl)c4)cc[nH]c3=O)nc12 | 1.2
S=C(NCc1ccc2c(c1)OCO2)N1CCN(c2ncnc3c2oc2ccccc23)CC1 [Amuvatinib (MP-470)] | 0.46
COc1cc2c(N3CCN(C(=O)Nc4ccc(OC(C)C)cc4)CC3)ncnc2cc1OCCCN1CCCCC1 [Tandutinib (MLN518)] | 0.83
COc1cc(-c2cc(-c3ccc(N4CCNCC4)cc3)cnc2C)cc(OC)c1OC | 0.67
O=C(Nc1ccc(OC(F)(F)F)cc1)c1sccc1NCc1ccnc2ccccc12 | 0.12
Cc1nc2ccc(-n3ncc(C(=O)c4cc5ccccc5[nH]4)c3N)cc2[nH]1 | -0.17
CC(C)n1ncnc1-c1cn2c(n1)-c1ccc(O[C@@H](C)C(N)=O)cc1OCC2 | 0.8
O=C(O)[C@]1(Cc2cccc(Nc3nccs3)n2)CC[C@@H](Oc2cccc(Cl)c2F)CC1 | 1
O=C(O)CCC(=O)Nc1ccc(Br)cn1 [Bikinin] | 0.85
CCOc1cc2ncc(C#N)c(Nc3ccc(OCc4ccccn4)c(Cl)c3)c2cc1NC(=O)/C=C/CN(C)C [Neratinib (HKI-272)] | 0.71
